CYP2C9 activ = human CYP2C9 activators, primary screen, biochemical, luminescence | recombinant CYP2C9, luciferin-H conversion; stronger effect = higher value; factor 1 = untreated enzyme, 0 = blocked | Cytochrome P450 2C9 (Homo sapiens), P11712 | hit rate 1.4% among 96,000 | activation factor at 5 µM;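 active means activation factor of 2 or more for CYP2C9 at a 5 µM dose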;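 further: 0 = sulfaphenazole-blocked wells and 1 = vehicle-only wells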
CYP2C19 inhib = blockers of cytochrome P450 2C19 activity – biochemical, luminescence, ADME assay, primary screen. inhibition, % at 5 µM. hit rate 21% among 96,000. CYP2C19 Supersomes, luciferin-H EGE luminescence, 30 min;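 active means CYP2C19 inhibition above a set limit at 5 µM in the primary screen, cut at about 50% in these data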;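 further: plate controls were negative control wells for no effect and 2.5 mM tranylcypromine positive control for full effect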
Cav3 T inh = Cav3.2 calcium influx blockers – cell-based, Fluo-4 calcium fluorescence, FDSS, MLSMR library, primary screen; Voltage-dependent T-type calcium channel subunit alpha-1H (Homo sapiens), O95180; Cav3.2-expressing cells; stronger effect = lower value; B-score at 10 µM; hit rate 4% among 100,000;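 active means single-dose well whose peak fluorescence ratio is a statistical outlier from its plate by either plate-standardised score or position-corrected B-score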
Target sequence (O95180 whole entry, looked up): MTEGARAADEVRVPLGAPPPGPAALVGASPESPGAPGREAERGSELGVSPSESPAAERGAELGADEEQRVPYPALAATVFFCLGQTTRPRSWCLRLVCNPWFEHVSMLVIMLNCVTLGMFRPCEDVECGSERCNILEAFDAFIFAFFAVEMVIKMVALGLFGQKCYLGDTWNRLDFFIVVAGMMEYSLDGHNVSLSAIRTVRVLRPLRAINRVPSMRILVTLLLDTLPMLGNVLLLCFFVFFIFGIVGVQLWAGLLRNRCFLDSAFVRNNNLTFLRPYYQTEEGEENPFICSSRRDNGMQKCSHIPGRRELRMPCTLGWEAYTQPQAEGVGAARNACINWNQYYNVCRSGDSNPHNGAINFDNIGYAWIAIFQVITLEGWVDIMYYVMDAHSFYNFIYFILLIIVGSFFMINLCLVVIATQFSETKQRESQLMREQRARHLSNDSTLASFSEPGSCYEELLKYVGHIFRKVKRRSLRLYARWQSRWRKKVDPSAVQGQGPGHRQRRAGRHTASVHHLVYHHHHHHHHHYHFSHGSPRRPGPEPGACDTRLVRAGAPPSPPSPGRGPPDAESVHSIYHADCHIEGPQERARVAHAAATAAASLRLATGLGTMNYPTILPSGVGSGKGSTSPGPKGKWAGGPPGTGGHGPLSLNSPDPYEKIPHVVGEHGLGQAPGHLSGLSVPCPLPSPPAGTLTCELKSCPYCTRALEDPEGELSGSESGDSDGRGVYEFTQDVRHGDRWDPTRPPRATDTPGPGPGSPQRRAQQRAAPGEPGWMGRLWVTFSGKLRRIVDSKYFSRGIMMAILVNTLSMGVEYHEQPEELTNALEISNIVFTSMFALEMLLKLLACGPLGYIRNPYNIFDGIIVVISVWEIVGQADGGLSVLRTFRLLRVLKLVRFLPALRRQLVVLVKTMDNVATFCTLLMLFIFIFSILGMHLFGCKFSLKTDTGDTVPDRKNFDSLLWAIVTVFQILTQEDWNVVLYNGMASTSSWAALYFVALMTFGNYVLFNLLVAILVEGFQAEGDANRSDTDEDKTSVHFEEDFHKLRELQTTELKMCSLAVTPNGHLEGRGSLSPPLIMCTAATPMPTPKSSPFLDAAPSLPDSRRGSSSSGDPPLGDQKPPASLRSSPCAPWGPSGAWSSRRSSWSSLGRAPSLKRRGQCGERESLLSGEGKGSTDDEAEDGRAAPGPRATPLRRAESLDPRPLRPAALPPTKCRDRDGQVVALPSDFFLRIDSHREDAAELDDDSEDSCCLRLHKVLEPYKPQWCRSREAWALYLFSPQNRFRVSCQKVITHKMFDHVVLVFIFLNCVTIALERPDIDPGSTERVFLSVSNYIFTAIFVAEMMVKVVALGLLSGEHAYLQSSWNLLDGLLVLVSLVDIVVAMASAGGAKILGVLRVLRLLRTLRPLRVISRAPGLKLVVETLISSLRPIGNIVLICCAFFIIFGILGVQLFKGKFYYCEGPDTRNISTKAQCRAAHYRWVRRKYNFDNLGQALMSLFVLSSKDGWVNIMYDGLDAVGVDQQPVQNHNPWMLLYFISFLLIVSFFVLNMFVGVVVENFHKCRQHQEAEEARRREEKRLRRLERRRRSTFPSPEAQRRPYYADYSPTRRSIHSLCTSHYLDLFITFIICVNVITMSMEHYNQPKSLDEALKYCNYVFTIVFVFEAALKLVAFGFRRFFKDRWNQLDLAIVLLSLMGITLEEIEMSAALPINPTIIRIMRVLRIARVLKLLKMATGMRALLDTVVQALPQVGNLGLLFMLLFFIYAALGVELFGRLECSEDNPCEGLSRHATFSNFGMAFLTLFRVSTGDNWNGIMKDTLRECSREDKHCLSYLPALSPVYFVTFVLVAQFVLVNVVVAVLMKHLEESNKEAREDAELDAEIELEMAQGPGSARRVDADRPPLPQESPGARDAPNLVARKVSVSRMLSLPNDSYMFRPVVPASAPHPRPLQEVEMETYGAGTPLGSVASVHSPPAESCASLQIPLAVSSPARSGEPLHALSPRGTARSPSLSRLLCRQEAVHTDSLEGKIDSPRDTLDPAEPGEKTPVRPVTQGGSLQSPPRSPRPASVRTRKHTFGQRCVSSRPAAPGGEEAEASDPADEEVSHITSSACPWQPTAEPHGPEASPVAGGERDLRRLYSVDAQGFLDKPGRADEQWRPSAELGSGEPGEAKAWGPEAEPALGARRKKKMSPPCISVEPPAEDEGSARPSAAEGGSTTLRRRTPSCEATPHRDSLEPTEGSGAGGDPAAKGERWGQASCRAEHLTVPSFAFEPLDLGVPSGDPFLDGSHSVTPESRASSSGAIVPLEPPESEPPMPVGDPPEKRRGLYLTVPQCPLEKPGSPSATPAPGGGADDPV
CYP2C9 inh = blockers of cytochrome P450 2C9 activity – biochemical, luminescence, ADME assay, primary screen. P11712. CYP2C9 Supersomes, luciferin-H conversion. inhibition, % at 5 µM. hit rate 20% among 96,000;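 active means blocking of liver enzyme CYP2C9 beyond about 50% at 5 µM, limit read from the data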
CYP2C19 act = human CYP2C19 activators, primary screen, biochemical, luminescence | recombinant CYP2C19, luciferin-H EGE luminescence; stronger effect = higher value; 0 = fully inhibited enzyme, 1 = untreated enzyme | activation factor at 5 µM | 96,000 tested, under 10 active;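 active means activation factor of at least 2 at 5 µM in the primary screen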;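 further: 0 = wells with 2.5 mM tranylcypromine and 1 = vehicle-only wells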
PTK2B oligo ant = antagonists of Pyk2 self-association, primary screen, Q293 cells, FERM NanoBiT luminescence, HTS | stronger effect = lower value | Protein-tyrosine kinase 2-beta (Homo sapiens), Q14289 | AID 1347419, 2020 | hit rate 0.83% among 99,000 | z-score (the deposit names both 25 µM and 10 µM);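 active means Z-score of -3 or lower, scaled per plate to the spread of control and sample wells; inactive means z-score above -3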;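 further: negative z-score means lost luminescence so less FERM oligomerization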
An asterisk follows results filed as active; / = no result shown. Compounds with a hit are over-represented: about 27% of the library has one in this group of screens.

SMILES	CYP2C9 activ	CYP2C19 inhib	Cav3 T inh	CYP2C9 inh	CYP2C19 act	PTK2B oligo ant
COc1ccc(CNC(=O)c2ccc(N3CCC4(CC3)CC(c3ccc(Cl)cc3)=NO4)c(NC(=O)c3ccccc3)c2)cc1	/	/	0.016	/	/	/
Cc1nc2ccccc2n1CC(=O)N/N=C\C=C\c1ccccc1	0.9	14	0.49	10	0.9	-0.03
Cc1onc(-c2ccccc2)c1C(=O)Nc1nnc(COc2ccc(Cl)cc2)s1	0	54*	/	98*	0.5	-2.9
O=C(Nc1ccc(F)cc1)N1CCN2C(=O)c3ccccc3C12c1ccccc1 (centres undefined)	0.5	51*	-2.8	50	0.5	-0.36
Cc1cccc(OCCCN2CCCCCC2)c1	0.9	8	0.057	5	0.9	-0.23
COc1c(F)c(F)c(C(=O)Nc2ccccc2N2CCN(C(C)=O)CC2)c(F)c1F	0.9	9	-0.01	7	0.9	0.38
Cc1ccc(-n2ncc3c(NCCCn4ccnc4)ncnc32)c(C)c1	0.2	73*	2	80*	0.3	/
COC(=O)[C@@]1(Cc2ccc(F)cc2)[C@H]2c3cc(C(=O)N(C)C)n(Cc4nc5ccccc5[nH]4)c3C[C@H]2CN1C(=O)c1ccccc1	/	/	-2.3	/	/	/
Cc1ccc(Nc2nc(OC(C(F)(F)F)C(F)(F)F)nc(N3CCOCC3)n2)cc1	0.8	2	-0.25	15	1	-0.5
O=C(Cn1c(=O)sc2ccccc21)Nc1ccc(S(=O)(=O)N2CCCC2)cc1	0	80*	-2.7	98*	0.2	0.39
Cc1cccc(N(CC(N)=O)C2SC(=O)NC2=O)c1 (centres undefined)	/	/	-0.8	/	/	0.68
COc1nc(Nc2cccc(C(F)(F)F)c2)nc(OC)n1	0.8	12	-1.5	20	0.9	0.76
O=C(Nc1ccc(Cl)c(C(F)(F)F)c1)[C@@H]1CC=C[C@@H]2CCN(C3CC3)C(=O)[C@@H]21	/	/	-0.43	/	/	/
CCOc1ccc(NC(=O)CN2CCN(CC(=O)Nc3ccc(F)cc3)CC2)cc1	1	8	0.55	2	0.9	0.45
COc1cccc(/C=N/NC(=O)c2c(-c3ccccc3)noc2C)c1	0.3	50*	-1.3	67*	0.5	-0.51
CCOC(=O)CSc1nnc(CNC(=O)c2ccco2)n1C	1.1	-18	0.96	-10	1.2	-0.5
CS(=O)(=O)N(CC(=O)Nc1ccc2c(c1)OCO2)c1ccc2c(c1)OCO2	0.7	44	0.019	28	0.6	-1.4
O=c1[nH]n(Cc2ccccc2)c(=O)c2ccccc12	0.6	72*	-0.61	41	0.3	0.18
O=S1(=O)CC(O)C(N2CCCCC2)C1 (centres undefined)	/	/	0.27	/	/	0.24
COC(=O)C1(C(=O)OC)NOC2C(=O)N(c3ccccc3)C(=O)C21 (centres undefined)	1	1	0.56	0	1	0.62
O=C1Cn2c(nc3ccccc32)-c2ccccc2N1	1	-2	-0.68	3	1	-0.59
Cc1cc(C)n(S(=O)(=O)c2ccc(Cl)c(Cl)c2Cl)n1	1.7	69*	-1.8	-73	0.3	0.76
O=C(Nc1nc(-c2cccs2)cs1)c1cccc(S(=O)(=O)N2CCCCC2)c1	0.2	51*	-9.2*	84*	0.5	-1.2
CCCCNC(=O)C1=C(N)C(C(=O)Nc2ccc(C)c(S(=O)(=O)N3CCCCC3)c2)SC1=Nc1ccc(C)cc1C (centres undefined)	0.2	13	/	79*	0.9	0.78
c1ccc2[nH]c(CSc3ncnc4c3oc3ccccc34)nc2c1	0	69*	-3	97*	0.3	-0.88
SMILES	CYP2C9 activ	CYP2C19 inhib	Cav3 T inh	CYP2C9 inh	CYP2C19 act	PTK2B oligo ant
CC(C)(Oc1ccc(Cl)cc1)C(=O)OCC(=O)N1CCCC1	0.9	28	-0.1	10	0.7	0.05
COc1ccc(Cn2ccc(=O)c(Cc3c(Cl)cccc3Cl)c2C)cc1	1.1	77*	-0.97	-8	0.2	-1.1
O=C(Nc1ccc(F)cc1)NC1CCCCC1	0.8	23	1	19	0.8	-0.05
COc1ccc(-c2c(C3=CCCCC3)oc3ccc(-c4ccc5c(c4)OCO5)cc23)cn1	/	/	-0.29	/	/	/
CC(C)NC(=O)C(C)n1cccc1C(=O)c1ccccc1 (centres undefined)	0.5	18	-0.27	55*	0.8	0.05
O=C(CSCc1cccc(Br)c1)N=Nc1c(O)[nH]c2ccccc12	1.1	41	-1.9	-11	0.6	-0.91
CCc1ccc(OCC(=O)Nc2ncc3c(n2)CC(C)(C)CC3=O)cc1	1.1	6	0.87	-6	0.9	0.51
O=C1CSC(c2c(F)cccc2Cl)N1c1cccc(F)c1 (centres undefined)	2.1*	20	-1.9	-107	0.8	-0.56
COc1ccc(NC(=O)C2C(=O)N(C)C3(C)CC2c2ccccc2O3)cc1 (centres undefined)	0.9	2	0.096	14	1	-0.53
COC(=O)c1c(NC(=O)CC2SCC(C(=O)OC)NC2=O)sc2c1CCCC2 (centres undefined)	2.2*	69*	-0.47	-124	0.3	-0.02
Cc1cccc(C(=O)Nc2ccccc2SCC2CSc3nc4ccccc4c(=O)n32)c1 (centres undefined)	0.9	22	/	10	0.8	-0.04
COc1cccc(Nc2ncnc3c2cnn3C)c1	1.1	2	0.47	-12	1	0.34
Cc1ccc(N=C2CCCN2Cc2ccccc2)c(C#N)c1	/	/	-1.4	/	/	-1.1
CS(=O)(=O)N(Cc1ccc(C(=O)Nc2ccccc2Sc2ccccc2)cc1)c1ccccc1	0.6	4	-0.37	39	1	-0.48
COc1ccc(C(C(=O)NC2CCCC2)N(Cc2ccc(C)cc2)C(=O)c2ccn[nH]2)cc1OC (centres undefined)	0.8	13	2.1	20	0.9	1.1
O=C(NCc1cccs1)c1cccc(N2CCCC2=O)c1	0.5	57*	-0.76	54*	0.4	1.1
CCCCn1c(NCc2ccc3c(c2)OCO3)nc2ccccc21	/	/	-4.8	/	/	0.55
c1ccc(Oc2ccc(-c3ccnc4nc(N5CCN(c6ccccc6)CC5)nn34)cc2)cc1	0.4	19	-0.61	59*	0.8	0.04
O=C(NCCN1CCN(c2ccccc2)CC1)c1cccc(Br)c1	0.6	53*	-3.9	45	0.5	0.33
CN(C(=O)CCN1C(=O)c2ccccc2C1=O)C1CCCCC1	1.4	98*	-0.55	-38	0	0.12
